Drawing on PubChem BioAssay (NCI), this text covers growth for 15 compounds.

Test systems include T-47D breast; BT-549 breast; MDA-MB-435 melanoma; SW-620 colon; MCF7 breast; HCT-116 colon; HCC-2998 colon; KM12 colon.
What all share (experiment): NCI-60 one-dose screen, 48 h (100 = growth as untreated, 0 = no growth, -100 = all killed)
What all share (conditions): 10 µM unless noted

Compounds without any hit were thinned out: in the full panel of roughly 83,000, 20% have a hit.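 Single-dose data. Exposure time 48 hours. Values below 10 considered active.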 Values without a mark were called inactive. Active and inactive are the calls of the source.

Turning to `O=c1c2ccccc2c(=O)c2c1sc1c(=O)c3ccc(O)cc3c(=O)c12`, the growth is -27.5% (active) with T-47D breast; -92.6% (active) with BT-549 breast; -86.2% (active) in the assay with MDA-MB-435 melanoma; -71.1% (active) with SW-620 colon; -52.2% (active) in the assay on MCF7 breast; -29.2% (active) in the assay on HCT-116 colon. Further, the growth is -60.5% (active) in the assay on HCC-2998 colon and -31.5% (active) in the assay on KM12 colon.
Regarding `Fc1ccc(Cn2cc(CSc3nc4ccccc4o3)nn2)cc1`, the growth is 85.3% in the assay with T-47D breast; 103% with BT-549 breast; 102% in the assay with MDA-MB-435 melanoma; 101% in the assay with SW-620 colon; 93.8% in the assay on MCF7 breast; 92.3% in the assay on HCT-116 colon. For the same compound, the growth in the assay on HCC-2998 colon was 109%; in the assay with KM12 colon, 97.6%.
For the compound `O=C(NNc1cnccn1)c1nc2cc(F)ccc2n2cccc12`, the growth in the assay on T-47D breast was 20%; with BT-549 breast it was 32%; in the assay with MDA-MB-435 melanoma, 24.5%; in the assay with SW-620 colon, 19.6%; in the assay on MCF7 breast it was 5.93% (active); with HCT-116 colon it was 5.5% (active). Moreover, the growth with HCC-2998 colon is 35.7%; in the assay with KM12 colon, 18.5%.
On to `Cc1ccc(C)c(/C=C2\CN(C(=O)OC(C)(C)C)C/C(=C\c3cc(C)ccc3C)C2=O)c1`, for which the growth was 61.4% with T-47D breast; 85.5% with BT-549 breast; -9.21% (active) in the assay on MDA-MB-435 melanoma; 18.5% with SW-620 colon; 23.3% with MCF7 breast; -16.7% (active) in the assay on HCT-116 colon. The values for the growth in the assay on HCC-2998 colon and in the assay with KM12 colon were 52.2% and 16.7%, respectively.
`CCN1C2CCC1/C(=C\c1ccc(F)cc1)C(=O)/C2=C/c1ccc(F)cc1`: the growth in the assay with T-47D breast was 45.8%; in the assay on BT-549 breast, 24.9%; with MDA-MB-435 melanoma, 25%; in the assay on SW-620 colon, 30.4%; in the assay with MCF7 breast it was 18.6%; in the assay with HCT-116 colon, 7.21% (active). Further, the growth in the assay on HCC-2998 colon is 65.8%; in the assay on KM12 colon it was 17.5%.
Consider `COc1ccc2nc(Cl)c(/C=C3\CC(c4ccccc4)=NN(c4ccccc4)C3=O)cc2c1`, for which the growth in the assay on T-47D breast was 73.1%; with BT-549 breast, 43.3%; with MDA-MB-435 melanoma it was 90.3%; in the assay with SW-620 colon it was 88.7%; with MCF7 breast it was 82%; with HCT-116 colon it was 54.1%. Also, the growth is 85% with HCC-2998 colon and 90.3% in the assay on KM12 colon.
With `CCN1C(=O)N(CC)C2C1NN=c1s/c(=C\c3cnc(C)n3C)c(=O)n12` (stereo not given), the growth is 24.9% in the assay with T-47D breast; 50.1% in the assay on BT-549 breast; -69.1% (active) with MDA-MB-435 melanoma; 9.38% (active) in the assay with SW-620 colon; 14.5% in the assay with MCF7 breast; 23.2% in the assay with HCT-116 colon. Further, the growth is 45.6% in the assay on HCC-2998 colon and 16.1% in the assay with KM12 colon.
On to `Cc1ccc2nc(-c3ccc(C(=O)NNC(=S)Nc4ccccc4)cc3)[nH]c2c1`, for which the growth was 86.3% in the assay with T-47D breast; 90.6% with BT-549 breast; 97.8% in the assay with MDA-MB-435 melanoma; 108% in the assay on SW-620 colon; 79.5% with MCF7 breast; 84.6% in the assay with HCT-116 colon. In addition, the growth with HCC-2998 colon is 103%; in the assay on KM12 colon, 94.8%.
On to `CN(Cc1cc(Br)cc(Br)c1O)Cc1cc(Br)cc(Br)c1O`, for which the growth is 42.6% in the assay on T-47D breast; 57.8% with BT-549 breast; 52.6% with MDA-MB-435 melanoma; 24.5% in the assay on SW-620 colon; 17.7% in the assay on MCF7 breast; 7.44% (active) with HCT-116 colon. Besides, the growth was 38.7% with HCC-2998 colon and 42.5% in the assay with KM12 colon.
Turning to `CC1(C)[C@@H](O[C@@H]2OC[C@@H](O[C@@H]3O[C@H](CO)[C@@H](O)[C@H](O)[C@H]3O[C@@H]3OC[C@@H](O)[C@H](O)[C@H]3O)[C@H](O)[C@H]2O[C@@H]2O[C@H](CO)[C@@H](O)[C@H](O)[C@H]2O)CC[C@]2(C)[C@H]3CC[C@]45OC[C@@]6(CC[C@](C)(C=O)C[C@H]64)[C@H](O)C[C@@]5(C)[C@]3(C)CC[C@@H]12`, the growth in the assay on T-47D breast is -55.7% (active); in the assay on BT-549 breast, -94% (active); in the assay on MDA-MB-435 melanoma, -83.8% (active); with SW-620 colon, -58.4% (active); in the assay on MCF7 breast, -59.6% (active); with HCT-116 colon it was -75.9% (active). The growth is -82.1% (active) with HCC-2998 colon and -62% (active) in the assay on KM12 colon.
As for `CCN1C(=O)N(CC)C2C1NC(=S)N2/N=C/c1ccc(OC)cc1` (stereo not given), the growth in the assay on T-47D breast was 49.8%; in the assay on BT-549 breast, 59.4%; in the assay with MDA-MB-435 melanoma, -13.7% (active); with SW-620 colon, 25.6%; with MCF7 breast, 22.5%; in the assay with HCT-116 colon, 24.7%. For the same compound, the values for the growth in the assay with HCC-2998 colon and with KM12 colon were 67.8% and 31.2%, respectively.
Regarding `COc1ccc(C(=O)Cn2c(C(=O)c3ccc(Cl)cc3)nc3ccccc32)cc1`, the growth with T-47D breast is 73.8%; in the assay on BT-549 breast, 88.8%; with MDA-MB-435 melanoma, -8.55% (active); in the assay on SW-620 colon, 32.7%; in the assay with MCF7 breast it was 20.4%; in the assay with HCT-116 colon, 26.9%. For the same compound, the growth in the assay with HCC-2998 colon was 72.7%; in the assay on KM12 colon it was 38.2%.
Take `C=C(c1ccc(OC)c(/C=C/C(=O)c2ccc3c(c2)OCO3)c1)c1cc(OC)c(OC)c(OC)c1`: the growth in the assay on T-47D breast was 8.67% (active); in the assay on BT-549 breast it was 12.7%; with MDA-MB-435 melanoma it was 23.2%; in the assay on SW-620 colon it was 5.67% (active); in the assay with MCF7 breast, 16.1%; in the assay on HCT-116 colon, 2.56% (active). Further, the growth with HCC-2998 colon is 9.86% (active); with KM12 colon, 4.46% (active).
As for `CC1=CC(c2ccco2)=C2C(N)=NNC2N1` (stereo not given), the growth was 85.1% in the assay with T-47D breast; 100% in the assay on BT-549 breast; 101% with MDA-MB-435 melanoma; 102% in the assay on SW-620 colon; 91% with MCF7 breast; 100% in the assay on HCT-116 colon. The results for the growth in the assay on HCC-2998 colon and in the assay with KM12 colon were 99.2% and 105%, respectively.
For `Cc1cccc2c1C[C@@]1(C2=O)C(c2ccc(C(C)(C)C)cc2)=NOS1=O` (stereo not given in full), the growth in the assay on T-47D breast is 70.2%; with BT-549 breast it was 104%; in the assay with MDA-MB-435 melanoma, 109%; in the assay on SW-620 colon, 100%; in the assay with MCF7 breast it was 66.2%; in the assay on HCT-116 colon, 91.6%. Moreover, the values for the growth with HCC-2998 colon and with KM12 colon were 109% and 91.9%, respectively.
